In the library only some 3.4% were active in any assay of this set; here they are far more common.
MITF inh: MITF inhibitors, primary screen, biochemical, AlphaScreen, human | 650,000 tested, 0.91% active | Microphthalmia-associated transcription factor (Homo sapiens), O75030 | AlphaScreen MITF homodimerization, bead proximity signal | inhibition, % at 2.6 µM; in the data active = inhibition above about 50%
TEAD-YAP inh: TEAD-YAP interaction inhibition, primary screen, TEAD-YAP interaction inhibitor project, luminescence, HEK-TIYL cells. TEAD-Gal4/YAP UAS-luciferase luminescence. 640,000 tested, 1.4% active. inhibition, % at 9.12 µM; in the data active = inhibition above about 32%
GPR151 ag: activators of human GPR151, primary screen, cell-based, PathHunter beta-arrestin, luminescence. G-protein coupled receptor 151 (Homo sapiens), Q8TDV0. 650,000 tested, 1% active. AID 1508602, 2020. PathHunter beta-arrestin GPR151 cells. activation, % at 11.2 µM; in the data active = activation above about 4.9%
FBW7 act: FBW7 E3 ligase activators, primary screen, biochemical, AlphaScreen, human. 650,000 tested, 0.13% active. normalized activity (activation), % at 26.1 µM. F-box/WD repeat-containing protein 7 (Homo sapiens), Q969H0. AlphaScreen FBW7–phospho-cyclin E peptide binding, activator screen; in the data active = normalized activity above about 1.9%;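 note: purified mutant Fbw7 with reduced substrate affinity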
Target sequence (Q969H0 whole entry, looked up): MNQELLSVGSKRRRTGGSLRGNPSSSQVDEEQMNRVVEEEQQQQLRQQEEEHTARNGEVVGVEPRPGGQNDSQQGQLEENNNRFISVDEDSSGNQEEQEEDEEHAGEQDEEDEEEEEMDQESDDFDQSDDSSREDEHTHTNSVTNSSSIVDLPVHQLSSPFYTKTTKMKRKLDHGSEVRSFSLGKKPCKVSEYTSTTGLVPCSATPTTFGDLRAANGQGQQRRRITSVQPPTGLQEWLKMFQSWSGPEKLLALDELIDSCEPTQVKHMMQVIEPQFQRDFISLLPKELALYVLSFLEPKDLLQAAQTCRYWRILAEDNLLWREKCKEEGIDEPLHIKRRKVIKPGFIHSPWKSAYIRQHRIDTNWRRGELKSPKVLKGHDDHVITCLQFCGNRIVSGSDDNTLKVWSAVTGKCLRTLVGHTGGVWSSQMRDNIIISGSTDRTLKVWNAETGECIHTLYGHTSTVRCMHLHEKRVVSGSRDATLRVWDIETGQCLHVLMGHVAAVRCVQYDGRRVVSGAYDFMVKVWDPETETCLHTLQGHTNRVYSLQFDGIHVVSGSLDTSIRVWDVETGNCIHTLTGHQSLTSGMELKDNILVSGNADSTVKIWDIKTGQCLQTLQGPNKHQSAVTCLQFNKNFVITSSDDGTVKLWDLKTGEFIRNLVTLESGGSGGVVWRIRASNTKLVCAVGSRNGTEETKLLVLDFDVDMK
MITF confirm: MITF inhibitors, retest of hits, confirmation, biochemical, AlphaScreen, triplicate; AlphaScreen MITF homodimerization, biotin/His-MITF beads; 4,700 tested, 16% active; shares compounds with MITF inh; inhibition, % at 2.6 µM;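 active = inhibition above a cutoff derived from the DMSO control wells, cut at about 28% in these data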;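 note: inhibitors lower the bead chemiluminescence by keeping MITF from dimerizing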
AlphaScreen intf2: AlphaScreen optical interference compounds, counter-screen for MITF inhibitor project, biochemical, triplicate; LysRS AlphaScreen counterscreen, signal interference; inhibition, % at 2.6 µM; 4,700 tested, 7.6% active; shares compounds with MITF inh; AID 1259376, 2018;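 active = inhibition above a cutoff derived from the DMSO control wells, cut at about 30% in these data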
Large screens that a line does not name were inactive (follow-up assays come after a bar, where shown).

O=C(Nc1ccc(I)cc1)c1ccccc1F	none
CCOC(=O)c1c(-c2ccc(OC)cc2)csc1NC(=O)CN1CCOCC1	MITF inh 71 | MITF confirm inactive | AlphaScreen intf2 inactive
CC(C)CC(=O)N1CCN(CCCc2ccccc2)CC1	MITF inh 52 | MITF confirm inactive | AlphaScreen intf2 inactive
Oc1c(CN2CCOCC2)cc(Br)c2cccnc12	TEAD-YAP inh 49
CC(C)C(=O)N(CC(=O)Nc1sc2c(c1C(N)=O)CCCC2)C1CCCC1	none
CC1=NN(C(=O)c2ccccc2)C(C)(C)C1	none
COc1cccc(-c2nc3sc4c(c3c(=O)n2CC(=O)N2CCN(c3ccc(F)cc3)CC2)CCCC4)c1	none
O=[N+]([O-])c1cc(C2C=C(c3ccc(Cl)cc3)Nc3nnnn32)ccc1Cl (stereo unspecified)	MITF inh 64.5 | MITF confirm inactive | AlphaScreen intf2 inactive
Cc1cc(C(C)(C)C)ccc1OCCN(C)C	MITF inh 84 | MITF confirm inactive | AlphaScreen intf2 inactive
CC1(C)CC(=O)C(c2nc3ccccc3s2)=C(NCc2ccccc2)C1	none
Cc1cccc(NC(=O)CNCCCN2CCOCC2)c1C	MITF inh 76 | MITF confirm inactive | AlphaScreen intf2 inactive
CCN(CC)C(=O)C1CCCN(Cc2cccc(F)c2)C1 (stereo unspecified)	MITF inh 58 | MITF confirm inactive | AlphaScreen intf2 inactive
CCOC(=O)c1sc2ncn(CC(=O)Nc3ccc(C(C)=O)cc3)c(=O)c2c1C	none
CCC(C)NC(=O)CN(Cc1ccc(F)cc1)S(=O)(=O)c1ccc(Cl)cc1 (stereo unspecified)	MITF inh 70 | MITF confirm inactive | AlphaScreen intf2 inactive
O=C(CCC1CCCC1)N1CCC(N2CCN(c3ccccc3)CC2)CC1	MITF inh 55.2 | MITF confirm inactive | AlphaScreen intf2 inactive
CS(=O)(=O)N(CC(=O)NC1CCCC1)c1ccc(F)c(Cl)c1	none
CN=c1scc(C)n1/N=C/C1CCCCC1	MITF inh 97 | MITF confirm inactive | AlphaScreen intf2 inactive
CC(=O)c1ccc(N2CCN(C(=O)Cn3ccc4ccccc4c3=O)CC2)cc1	none
CC(=O)c1ccc(NC(=O)NNC(=O)c2ccccn2)cc1	none
OCC1CCCN1c1nc(NCCc2ccc(O)cc2)c2ncn(-c3ccsc3)c2n1 (stereo unspecified)	none
O=C(Nc1ccccc1C(F)(F)F)c1ccc(NC(=O)c2ccccc2C(=O)O)cc1	MITF inh 56 | MITF confirm inactive | AlphaScreen intf2 inactive
O=C(CNCCCN1CCOCC1)Nc1ccc(N2CCCCCC2)cc1	MITF inh 75 | MITF confirm inactive | AlphaScreen intf2 inactive
COc1ccc(OC)c(CN2CCC(C(=O)NCC3CCCO3)CC2)c1 (stereo unspecified)	MITF inh 54 | MITF confirm inactive | AlphaScreen intf2 inactive
O=C(c1ccncc1)N1CC[C@@H]2[C@H](CCCN2C(=O)Cc2ccc3ccccc3c2)C1	none
Cc1ccccc1NC(=S)N1CCC(NC(=O)C2CC2)CC1	none
Fc1ccc(CN2CCN(Cc3cccc(Oc4ccccc4)c3)CC2)cc1	MITF inh 68 | MITF confirm inactive | AlphaScreen intf2 inactive
c1cnc2c(c1)ccc1cccnc12	MITF inh 111.1, TEAD-YAP inh 35.1 | MITF confirm 115.2 | AlphaScreen intf2 100.6
O=C(Nc1ccc2c(c1)CN(C(=O)c1csnn1)CC2)c1ccc(C(F)(F)F)cc1	TEAD-YAP inh 33
C=CCc1ccccc1OCCCNCCCOC	MITF inh 65 | MITF confirm inactive | AlphaScreen intf2 inactive
O=C1NC(c2ccccc2)=C([N+](=O)[O-])C(c2cccc(F)c2)N1 (stereo unspecified)	MITF inh 76 | MITF confirm inactive | AlphaScreen intf2 inactive
COc1ccc(-c2nn(-c3ccccc3)cc2C=C2C(=O)N(C)C(=O)N(C)C2=O)c(C)c1	none
O=C(CSc1nnnn1C1CCCC1)N1CCOCC1	none
COc1cccc(/C=N/Nc2nnc(C)n2N)c1O	none
COc1cc(OC)cc(C(=O)N2CCN(Cc3ccccc3OC)CC2)c1	MITF inh 61 | MITF confirm inactive | AlphaScreen intf2 inactive
COc1ccc(CN2CCN(C3CC4CCC3C4)CC2)cc1 (stereo unspecified)	MITF inh 77 | MITF confirm inactive | AlphaScreen intf2 inactive
CCCCC1(C(=O)OCC)NC(c2ccc(O)cc2)C2C(=O)N(C)C(=O)C21 (stereo unspecified)	none
Cc1cc(C(=O)CCl)c(C)n1Cc1ccco1	none
COc1ccccc1NC(=O)CCc1c(C)nc2c(-c3ccccc3)c(C)nn2c1C	none
Cc1ccc(C(=O)N/C(=C\c2ccco2)C(=O)NCCCn2ccnc2)cc1	MITF inh 74 | MITF confirm 38 | AlphaScreen intf2 53
N#Cc1cccc(NC(=O)CSc2nc3ccccc3s2)c1	none
CC(C)(C)c1csc(CN2CCN(CC(=O)Nc3ccc4c(c3)OCO4)CC2)n1	MITF inh 79 | MITF confirm inactive | AlphaScreen intf2 inactive
O=C1CC2CC3CC(C2)C1C3 (stereo unspecified)	none
O=C(O)CCN1C(=O)/C(=C/C=C/c2ccco2)SC1=S	none
COc1cccc(CN2CCc3ccccc3C2)c1	none
CCCNC(=O)c1ccccc1NC(=O)c1ccc(OC)cc1	none
CS(=O)(=O)N1CCN(Cc2ccccn2)CC1	MITF inh 77 | MITF confirm inactive | AlphaScreen intf2 inactive
CCN1/C(=C/c2cccc[n+]2C)Sc2ccc(C)cc21	TEAD-YAP inh 52
COc1cccc(N2CCN(S(=O)(=O)c3cccs3)CC2)c1	none
Cc1cccn2c(CNCc3cnn(-c4cccc(F)c4)c3)c(C(=O)N3CCCCC3)nc12	none
N#CC1(C#N)C(c2cccnc2)C(C(=O)c2ccccc2)N2c3ncccc3C=CC21 (stereo unspecified)	MITF inh 71 | MITF confirm inactive | AlphaScreen intf2 inactive
COc1cc(Nc2nc(Nc3ccc4c(c3)OCO4)c3ncn(-c4ccsc4)c3n2)cc(OC)c1OC	none
CC(C)C(NC(=O)c1ccc(F)cc1)C(=O)O (stereo unspecified)	none
CCOC(=O)c1c(-c2ccccc2)csc1NC(=O)CCN1CCN(C)CC1	none
Cc1ccc(NC(=O)CNCc2cccs2)c(Br)c1	FBW7 act 3.8
Cc1nnc(SCC(=O)N2CCC(c3noc4ccc(F)cc34)CC2)s1	TEAD-YAP inh 36.6
COC(=O)C1=CN(Cc2ccc(Cl)cc2)C=C(C(=O)OC)C1c1ccsc1	none
CC1(C2CC2)NC(=O)N(CC(=O)Nc2ccccc2F)C1=O (stereo unspecified)	MITF inh 67 | MITF confirm inactive | AlphaScreen intf2 inactive
Cc1ccc(-n2c(=S)sc3c(=O)[nH]c(SCC(=O)NC4CCCCC4)nc32)c(C)c1	none

Assay outcomes deposited in PubChem by The Scripps Research Institute Molecular Screening Center.
